Results: PubChem BioAssay AID1347155 (National Center for Advancing Translational Sciences (NCATS), 2019)
Inconclusive results are not listed. Activity calls are given as the source filed them. The call rests on the fitted dose curve; in most records, active means well fitted inhibition curve with a large enough effect; inconclusive means small, poorly fitted or top-dose-only effect; inactive means no such curve, though single readings can be large or run the other way.

System: Zika virus NS2B-NS3 protease (linked)
Assay: Optimization screen NINDS Rhodamine qHTS for Zika virus inhibitors: Linked NS2B-NS3 protease assay
Conditions: fluorogenic rhodamine substrate; series mostly up to 105 µM; activity change, negative = inhibition: at the top concentration
From the text: Avindra Nath, Ph.D., National Institute of Neurological Disorders and Stroke (NINDS), Bethesda, MD
Radhakrishnan Padmanabhan, Ph.D., Georgetown University (GU), Washington D.C.
Zika Virus causes congenital defects, including microcephaly and is associated with Guillain-Barre syndrome, eningoencephalitis and myelitis in infected adult. […] Using a target-based approach, we hope to establish a screening paradigm to uncover novel, cell-active NS2B-NS3 protease (Zika Virus) specific inhibitors from NCATS' collection of small molecules using qHTS.
Four assay panel was created to identify potential Zika Virus inhibitors. Namely, (1) GU unlinked NS2B-NS3 AMC tagged protease qHTS, (2) GU unlinked NS2B-NS3 Rhodamine tagged protease qHTS, (3) NINDS linked NS2B-NS3 AMC tagged protease qHTS, (4) NINDS linked NS2B-NS3 Rhodamine tagged protease qHTS. Active compounds were re-acquired and re-screened to confirm inhibition. Inhibitors were further screened against various confirmatory and counterscreens in dose response format.
Early Translation Branch (ETB)
National Center for Advancing Translational Sciences (NCATS), Rockville, MD
National Institute of Health (NIH), Bethesda, Maryland
For the linked assay, Nath lab (NINDS) provided the purified linked NS2B-NS3 protease which is consists of hydrophilic domain of NS2B linked to the NS3 protease domain by a flexible (-GGGGSGGGG-) linker. Control compound aprotinin is obtained from Thermo Scientific (#78432; Waltham, Massachusetts). Rhodamine110 substrate ([N-Cbz]-Nle-Lys-Arg-Arg-Rhod110-Arg-Arg-Lys-Nle-[N-Cbz]) was purchased from either Genscript or Bachem.
1536-well Protease (Rhodamine110 Substrate) Assay:
Briefly, 3 microL of enzyme (25 nM final concentration), in assay buffer (10 mM Tris-HCl pH 8.0 with 0.01% Tween 20) were dispensed into a 1,536-well solid-bottom black plate (Greiner Bio One, Monroe, NC). Twenty-three nL of compounds (final concentration range 7.28 nM to 114 microM) or control Aprotinin (final concentration range 3.47 nM to 114 microM) were transferred via Wako Pin-tool (Wako Automation, Richmond, VA). Samples were incubated (room temperature, protected from light) for 15 minutes followed by a 1 microL Rhodamine110 substrate addition (1.5 microM final concentration). Plates were then immediately read on a ViewLux High-throughput CCD imager (PerkinElmer, Waltham, MA) equipped with FITC fluorescence optics (480(20) nm excitation, 540(25) nm emission), then incubated (room temperature, protected from light) for 15 minutes (~15% conversion). The change in fluorescence intensity over the 15-minute reaction period was normalized against no-inhibitor and no-enzyme controls and the resulting percent inhibition data were fitted to a 4-parameter Hill equation. Aprotinin was used as intraplate control.

Activity change, negative = inhibition, inactive:
CO[C@H]1C[C@H](O[C@@H]2/C(C)=C/C[C@@H]3C[C@@H](C[C@]4(CC[C@H](C)[C@@H](C5CCCCC5)O4)O3)OC(=O)[C@@H]3C=C(C)/C(=N/O)[C@H]4OC/C(=C\C=C\[C@@H]2C)[C@]43O)O[C@@H](C)[C@@H]1O -47.8%, CC1O[C@@H](O[C@@H]2C(O)C[C@H](O[C@@H]3C(O)C[C@@H](OC4CC[C@@]5(C)C6CC(O)[C@@]7(C)C(C8=CC(=O)OC8)CC[C@@]7(O)C6CC[C@@H]5C4)OC3C)OC2C)CC(O)[C@H]1O (stereo partly drawn) 9.11%, C[C@H]1O[C@@H](O[C@H]2CC[C@@]3(C)[C@H](CC[C@@H]4[C@@H]3C[C@@H](O)[C@]3(C)[C@@H](C5=CC(=O)OC5)CC[C@]43O)C2)C[C@H](O)[C@@H]1O[C@H]1C[C@H](O)[C@H](O[C@H]2C[C@H](O)[C@H](O[C@@H]3O[C@H](CO)[C@@H](O)[C@H](O)[C@H]3O)[C@@H](C)O2)[C@@H](C)O1 6.52%
